This is part of a sample that, as a whole, favours compounds with a hit. Of some 79,000 tested, about 15% had one in any assay. A number with no mark means an inactive call. Activity calls are given as the source filed them. No stated cut-off is given here; in the data, active means growth inhibition above about 70%; inactive means the rest. Where a SMILES comes first, the peptide text is derived from it. The star is where a group is joined. Trt = c1ccc(C(c2ccccc2)(c2ccccc2)*)cc1; OtBu = CC(C)(C)O*
Assay: NCI Yeast Anticancer Drug Screen. Data for the mlh1 rad18 strain (AID 175)
Settings: S. cerevisiae mlh1 rad18 strain growth inhibition; at 50.0 µM (retest, dose inferred, filed as 5.0); hits give high values
Outline: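 A repair-deficient yeast strain is exposed to test compound, and growth is scored relative to vehicle-treated controls.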
In the case of `CCOC(=O)C(=N\Nc1cccc(C)c1C)/C(C)=N\NC(N)=S`, the growth inhibition is reported as 81% (active).
With `CCN(CC)CCNc1ccc(C)c2oc3ccc(O)cc3c(=O)c12` the growth inhibition was 43%.
For `O=C1C(C=NC(=S)c2ccccc2)=C(O)c2ccccc21`, the growth inhibition was 87% (active).
With `CCOC(=O)Cc1csc(/N=C\c2c(O)c3ccccc3oc2=O)n1` the growth inhibition was 45%.
With `CC(C)(CCCCC(C)(C)NCC1COc2ccccc2O1)NCC1COc2ccccc2O1` (stereo unspecified) the growth inhibition was 74% (active).
Work on `O=C1OC(c2ccc(O)cc2)=C(c2ccccc2)C1c1ccccc1` (stereo unspecified) yielded a growth inhibition of 67%.
Compound `O=C(c1ccccc1)C(Br)CCCC(Br)C(=O)c1ccccc1` (stereo unspecified) has a growth inhibition of 60%.
Compound `CCC(c1ccc(O)cc1)C(O)(CC)c1ccc(O)cc1` (stereo unspecified) has a growth inhibition of -8%.
For `Cn1cnc2[nH]c(Cl)nc(=S)c21`, the growth inhibition was 0%.
For `O=C(NCCN1CCCC1)c1cn2c(ccc3sc4ccccc4c(=O)c32)n1`, the growth inhibition was 81% (active).
With `CC(C)(C)OC(=O)CNC(=O)C(Cc1ccccc1)NC(=O)C(N)CSC(c1ccccc1)(c1ccccc1)c1ccccc1` (stereo not drawn) (H-Cys(Trt)-Phe-Gly-OtBu; configuration not given here) the growth inhibition was 45%.
With `C/C(=N/NC(N)=S)C(CN(C)C)C(C1=C(O)c2ccccc2OC1)c1ccccc1` (stereo unspecified) the growth inhibition was 0%.
In the case of `O=C(CC(=O)c1ccccc1)CC(=O)c1ccccc1Br`, the growth inhibition is reported as 96% (active).
In the case of `O=C1OC2(c3ccccc31)c1cc(I)c(O)c(I)c1Oc1c2cc(I)c(O)c1I`, the growth inhibition is reported as 99% (active).
With `Nc1cc(Cl)c2c(c1)Cc1ccccc1-2` the growth inhibition was 94% (active).
In the case of `C1=Cc2ccccc2/C1=C/c1ccccc1`, the growth inhibition is reported as 97% (active).

— PubChem BioAssay (NCI)
